Screening results from PubChem BioAssay.
JMJD2A Tudor inh – blocks the human JMJD2A Tudor domain | AlphaScreen JMJD2A-Tudor / H3K4me3 peptide binding | hit rate 4.4% among 390,000 | Potency, µM (top dose mostly 114 µM), without a hit: top-dose activity change, negative = inhibition, most hits filed as inhibitors | O75164; also: % is scaled to controls: 0 for no effect and ±100 for the full control effect; nearly all actives have a fitted effect of over 50% in size
G9a block – blocks human histone lysine methyltransferase G9a; Q96KQ7; G9a H3K9 monomethylation, AlphaScreen, 2 h; Potency, µM (titrated, usually from 102 µM), without a hit: at the top dose activity, negative = inhibition, actives largely listed as inhibitors; hit rate 8.8% among 350,000; also: % is scaled to controls: 0 for no effect and ±100 for the full control effect; nearly all actives have a fitted effect of over 75% in size
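Enzyme 20 nM + cpd, 15 min RT; add b-H3K9 pep 500 nM / SAM 20 uM; 2 h RT; anti-H3K9me1 Ab 0.5 ug/mL + SA donor / anti-rabbit acceptor beads 20 ug/mL each, 10 min; AlphaScreen read.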
BAZ2B inh – BAZ2B (human) inhibition. Q9UIF8. AlphaScreen BAZ2B-H3K14Ac peptide displacement. Potency, µM (titrated, usually from 114 µM), for inactives: at the top dose activity change, negative = inhibition, most hits filed as inhibitors. hit rate 4.4% among 360,000; also: % is scaled to controls: 0 for no effect and ±100 for the full control effect; nearly all actives have a fitted effect of over 60% in size
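Complex of BAZ2B and biotin-H3K14Ac (50 nM apiece) forms over 30 min at RT, then faces library compounds up to 110 uM for another 30 min; AlphaScreen beads added, 20 min dark incubation, luminescence read.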
L3MBTL1 inh – inhibitors of human L3MBTL1; Q9Y468; AlphaScreen L3MBTL1–H3K9me1 peptide binding; Potency, µM (highest dose often 57.1 µM), inactives show at the highest dose activity, negative = inhibition, most hits filed as inhibitors; hit rate 0.66% among 230,000; AID 485360; also: % is scaled to controls: 0 for no effect and ±100 for the full control effect; nearly all actives have a fitted effect of over 60% in size
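AlphaScreen assay: L3MBTL1 (50 nM final) was preincubated 30 min at room temperature with biotinylated H3(1-15)K9me1 peptide (75 nM final), then 30 min with library compounds; streptavidin donor and nickel chelate acceptor beads (10 ug/mL final) added, 30 min dark.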
HP1b binding inh – inhibitors of HP1-beta chromodomain binding to methylated histone tails; AlphaScreen HP1-beta / biotin-H3K9me3 peptide binding; Potency, µM (titrated, usually from 114 µM), without a hit: at the top dose activity change, negative = inhibition, most hits filed as inhibitors; P83916; hit rate 0.56% among 390,000; AID 540317; also: nearly all actives have a fitted effect of over 70% in size
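HP1-beta protein (50 nM final) preincubated 30 min at room temperature with biotinylated H3(1-18)K9me3 peptide (50 nM) in PBS pH 7.4, 0.01% Tween-20, then compound added for 30 min. AlphaScreen streptavidin donor/nickel chelate acceptor beads (10 ug/mL final), 30 min dark, luminescence read.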
GLS inh – inhibitors of human glutaminase (GLS); O94925; GLS enzymatic activity, qHTS titration; Potency, µM (doses to about 45.5 µM), without a hit: at the top dose activity change, negative = inhibition, most hits filed as inhibitors; hit rate 0.21% among 410,000; also: % is scaled to controls: 0 for no effect and ±100 for the full control effect
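Coupled fluorescence readout: glutamate oxidase/HRP/Amplex Red detect glutamate formed by hKGA from L-glutamine (1 mM solution added). Buffer 45 mM KH2PO4 pH 8.2, 0.02% Tween-20; reads at t0 and 30 min RT.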
* hit, by the source's call; ? = inconclusive; · = no result shown; [ ] = another dose, or the depositor's remark. Most compounds without a hit are left out; they make up all but 10% or so of the library. Calls follow the shape of the dose curve; as a rule, active = well fitted curve in the direction sought with a large enough effect; inconclusive = small, poorly fitted or top-dose-only effect, or another doubt; inactive = no such curve, though single readings can be large; an effect the other way counts as inactive or inconclusive. Potency is read from the fitted curve at half-maximal effect.

SMILES | JMJD2A Tudor inh | G9a block | BAZ2B inh | L3MBTL1 inh | HP1b binding inh | GLS inh
CC(C)OC(=O)c1c(NC(=O)Cn2cnc([N+](=O)[O-])n2)sc2c1CCCC2 | -16.0% | 15.8µM* | -3.5% | -3.5% | -22.7% | -20.2%
CCOc1ccc(C(=O)Cn2c(=O)n3nc(CCn4nc(C)cc4C)nc3c3cc(OC)c(OC)cc32)cc1 | -11.7% | 16.6%[59 µM] | -7.8% | · | 31.4% | -2.7%
COc1ccc(/C=C2\CN(Cc3ccccc3)C/C(=C\c3ccc(OC)c(O)c3)C2=O)cc1O | ? | 44.7µM* | 39.8µM* | · | ? | 15.0%
Cc1csc(NC(=O)CNS(=O)(=O)c2cccs2)n1 | 8.91µM* | 47.2%[12.7 µM] | -2.2% | -1.6% | 4.7% | ?
CCOc1ccc(NCC2CCOC(C)(C)C2)cc1 (stereo not given) | -35.8% | 7.08µM* | ? | -8.1% | -5.9% | 35.3%
NC(=O)c1ccc[n+](Cc2ccccc2)c1 | -4.8% | 70.8µM* | 0.8% | ? | 33.9% | -1.7%
O=C(CN1C(=O)C2(SCC(=O)N2c2cccc(Cl)c2)c2ccccc21)NCCc1ccccc1 (stereo not given) | -23.0% | -21.1%[59 µM] | 5.1%[57.1 µM] | · | 35.1% | 4.5%
O=C(CNC(=O)c1ccc(Cl)cc1)NCCCn1ccnc1 | 7.1%[57.1 µM] | -36.8% | 79.4µM* | -8.0% | 19.2% | -6.5%
CCCCC(=O)NC(=S)NNC(=O)CC | 6.9%[11.4 µM] | 7.08µM* | 17.8% | 19.3% | 50.9% | 5.9%
CCc1cc(=S)n2c([nH]c3ccccc32)c1C#N | 20µM* | 3.98µM* | 79.4µM* | · | 39.8µM* | 14.5%
O=C(NCC(c1ccc2c(c1)OCO2)N1CCOCC1)C(=O)Nc1ccc(Cl)cc1 (stereo not given) | -5.5% | 11.9%[59 µM] | -5.2% | · | 7.4% | 1.5%
COc1cccc(Cn2c(=O)c(-c3cccs3)nc3cnc(N4CCN(C)CC4)nc32)c1 | · | -6.7%[12.7 µM] | · | · | · | ·
CCOC(=O)C1=C(C)NC(SC)=NC1c1ccc(OC)cc1 (stereo not given) | -20.3% | ? | 3.1% | 8.0% | 28.5% | 18.7%
Cc1ccc(NC(=O)Cn2c(=O)n(Cc3ccc4c(c3)OCO4)c(=O)c3ccccc32)c(C)c1 | -9.6% | -0.4%[59 µM] | -0.3% | · | 49.3% | -0.1%
Cc1nnc(SCC2=C(C(=O)O)N3C(=O)C(NC(=O)Cc4ccccc4)C3SC2)s1 (stereo not given) | -5.7% | ? | ? | -23.2% | 34.9% | -12.1%
COc1cc(/C=C(\C#N)c2nc3ccccc3o2)ccc1O | ? | · | 44.7µM* | -29.3% | -8.8% | 0.0%
COc1ccc(C(C)=O)c(OC(=O)c2ccc(OC)c(OC)c2)c1 | -5.2% | 14.5%[12.7 µM] | -3.3% | 3.3% | 29.4% | -0.7%
Cc1ccc(NC(=O)CCNS(=O)(=O)c2ccc3c(c2)CCCC(=O)N3)cc1 | -1.3% | -15.5%[59 µM] | -18.9%[57.1 µM] | · | 0.7% | -8.2%
Cc1c(C(=O)Nc2nc(-c3ccccn3)cs2)oc2ccccc12 | ? | ? | 35.5µM* | ? | ? | -0.4%
OC(c1nc2ccccc2[nH]1)C(O)c1nc2ccccc2[nH]1 (stereo not given) | -17.0% | -4.5%[0.501 µM] | -29.0% | 5.5%[2.29 µM] | 55.1% | 1.8%
COc1cc(/C=C/C(=O)c2cccc([N+](=O)[O-])c2)cc(OC)c1OC | ? | ? | ? | -2.6% | -10.6% | -12.1%
CCCCNc1nc(Oc2ccc(OCC)nn2)nc(N2CCOCC2)n1 | -7.9% | -3.5%[59 µM] | 0.4% | · | 45.7% | 1.1%
O=C1C=C(c2ccccc2)C(=O)N1Nc1ccccc1 | -12.4% | 8.91µM* | -4.8% | · | 20.8% | ?
COc1ccc(NC(C)=O)cc1NC(=O)C1(c2cccs2)CCOCC1 | -14.2% | 3.6%[59 µM] | -0.3% | · | 19.2%[57 µM] | -8.6%
CCOC(=O)CC(c1ccc([N+](=O)[O-])cc1)n1c(C)ccc1C (stereo not given) | -33.7% | ? | 44.7µM* | -3.8%[11.4 µM] | ? | -9.9%
COc1cc(NC(=O)Cn2cc(C(=O)c3ccc(F)cc3)c(=O)c3ccc(C)nc32)cc(OC)c1 | -13.9% | -15.0%[59 µM] | 8.8%[57.1 µM] | · | 30.8% | -0.4%
COc1ccc(/C=N/Nc2nccnc2Cl)c(OC)c1 | -6.0%[11.4 µM] | · | ? | 2.8% | -5.7% | -8.0%
